Measurements from PubChem BioAssay AID651965 (National Center for Advancing Translational Sciences (NCATS), 2013).
Screen size: about 340,000 compounds; about 6,400 (1.9%) were called active. About 4% were inconclusive and are not listed. Calls follow the shape of the dose curve; as a rule, active = well fitted falling curve with a large enough effect; inconclusive = small, poorly fitted or top-dose-only effect; inactive = no such curve, though single readings can be large or run the other way. The list comes from a sample in which actives are over-represented; it also holds similar structures and randomly drawn compounds. Where a call stands in place of a potency, no number is given.

Target: ATP-dependent Clp protease proteolytic subunit (Bacillus subtilis (strain 168)) (UniProt P80244)
Assay: qHTS Assay for Activators of ClpP; also: the source files actives as falling curves though it sought activators and does not explain the sign; nearly all actives have a fitted effect of over 65% in size
Details: purified B. subtilis ClpP, FRET peptide cleavage, 20 min; series mostly up to 57.5 µM
Procedure, shortened: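 FRET quenching reversal measured ClpP activation: 10 microg/mL B. subtilis ClpP at pH 8 with the FRET-FV decapeptide, read at 430 nm after 320 nm excitation. The 20-min minus 0-min signal was scaled between DMSO/no-enzyme wells and ADEP (5.8 microM final).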
Potency is read from the fitted curve at half-maximal effect.

SMILES | Potency
O=C(COc1coc(CN2CCN(c3ccccc3F)CC2)cc1=O)N1CCc2ccccc21 | inactive
Cc1ccc(F)c(S(=O)(=O)NC(=O)C2(C)CCN2C(=O)CCc2cccs2)c1 (stereo not given) | inactive
CCNC(=O)C1CCCN(C(=O)c2ccc(OC)cc2OC)CC1 (stereo not given) | inactive
CCOC(=O)c1ccn(S(=O)(=O)c2ccc(C)cc2)c1-c1ccccc1 | inactive
Cc1ccccc1NC(=O)c1ccc(COc2ccc3c(C)cc(=O)oc3c2)cc1 | inactive
O=C(c1ccc(CSc2ccccc2)cc1)N1CCCCCC1 | inactive
Cc1nc2ccc(NC(=O)C3CCCCC3)cc2s1 | inactive
CCOC(=O)[C@]12CCCC=C1N(CCC1=CCCCC1)C(=O)[C@H](CC(=O)N1CCCCC1)C2 | inactive
Cc1ccc(C)c(OCCC(=O)OCC(=O)c2ccc3c(c2)NC(=O)CO3)c1 | inactive
CCC(O)CNc1nc(-n2nc(C)cc2C)nc2sc3c(c12)CC(C)(C)OC3 (stereo not given) | inactive
COc1ccc(S(=O)(=O)N2CCOCC2)cc1NC(=O)CC1CC2CCC1C2 (stereo not given) | inactive
CCOC(=O)c1cc2cc3ccccc3cc2oc1=O | inactive
O=C(Nc1ccccc1-c1nnn(CC(=O)N2CCCc3ccccc32)n1)c1cccc(Cl)c1 | 20 µM (active)
O=C(Nc1ccc(-c2nnc(-c3ccccc3)o2)cc1)C1CCCO1 (stereo not given) | 12.6 µM (active)
FC(F)(F)c1ccccc1Cc1c(-c2ccccc2)nc2c3ccccc3ccn12 | 22.4 µM (active)
CC(C)(C)C(=O)c1c(N)[nH]c(C(=O)c2ccccc2)c1-c1ccc(F)cc1 | inactive
CC(CCc1ccccc1)NC(=O)c1cnc(Cl)c(Cl)c1 (stereo not given) | inactive
CCOC(=O)c1c(-c2ccc(OC)cc2)oc2ccc(OCc3ccc(C(=O)OC)cc3)cc12 | inactive
COc1ccc(Cl)cc1NC(=O)C(C)N1CCc2ccccc21 (stereo not given) | 28.2 µM (active)
O=C(N/N=C\C1CC=CCC1)c1ccc(Br)o1 (stereo not given) | inactive
Fc1cccc(Cc2c(-c3ccc(Cl)cc3)nc3ccc(Cl)cn23)c1 | inactive
O=C(CC(CC(=O)c1ccccc1)c1ccco1)c1ccccc1 | inactive

SMILES | Potency
O=C(NCc1ccc2c(c1)OCO2)c1c(O)nc2sccn2c1=O | inactive
C#Cc1cc(N2CCN(C(=O)c3ccoc3)CC2)n2nc(-c3cccc(Cl)c3)cc2n1 | inactive
O=C(COc1ncnc2ccccc12)NC(=O)NCc1ccccc1 | inactive
COC(=O)c1c(NC(=O)CSc2nncs2)sc2c1CCCCC2 | inactive
CO[C@H]1O[C@@H]2O[C@@]3(C)CC[C@@H]4[C@@H](C)CC[C@@H]([C@H]1C)[C@@]24OO3 | inactive
O=C(COc1coc(CN2CCN(c3ccccc3)CC2)cc1=O)Nc1ccccc1F | inactive
COc1ccc(C2Nc3ccc(NC(=O)COC(C)=O)cc3C(=O)N2Cc2ccccc2)cc1COc1ccc(NC(C)=O)cc1 (stereo not given) | inactive
Cc1ccc(N2CC(C(=O)N3CCC4(CC3)CC(=O)c3ccccc3O4)CC2=O)cc1C (stereo not given) | 28.2 µM (active)
COCCCNc1ccn2nc(-c3ccc(CC(C)C)cc3)cc2n1 | inactive
CCOCCCNC(=O)c1cc2c(=O)n3ccccc3nc2s1 | inactive
CCOc1cc2[nH]c(=S)n(Cc3ccc(C(=O)NCCOC)cc3)c(=O)c2cc1OCC | inactive
O=C(NCCN1CCOCC1)c1cc(Sc2cccc(Cl)c2)nc2ccccc12 | inactive
OC(c1ccc(Cl)cc1)c1ncc(-c2ccc(Cl)cc2)[nH]1 (stereo not given) | inactive
NC1=CC(=O)C(=O)c2cccnc21 | inactive
COC(=O)CSc1nc(C)c2ccc(OC)cc2n1 | 25.1 µM (active)
CN(C)c1ccc(/C=C/c2sc3ccccc3[n+]2C)cc1 | inactive
Cc1c(C(=O)CN2CCOCC2)[nH]c2ccccc12 | inactive
CN1C(=O)c2ccc(NC(=O)c3c(F)c(F)c(F)c(F)c3F)cc2C1=O | 31.6 µM (active)
CS(=O)(=O)c1ccc(Cl)c(NC(=O)COC(=O)c2ncc(Cl)c(Cl)c2Cl)c1 | 14.1 µM (active)
CC(C)CCOc1ccc(C(=O)Nc2cc(S(=O)(=O)N3CCOCC3)ccc2N2CCOCC2)cc1 | inactive
COc1cccc(NC(=S)N(Cc2ccc(C)cc2)Cc2ccccn2)c1 | 28.2 µM (active)
Cc1nnc(SCC(=O)N2c3ccccc3C(C)(c3ccc(Cl)cc3)CC2(C)C)s1 (stereo not given) | 31.6 µM (active)

SMILES | Potency
Fc1ccc2cnc(-c3ccccc3)cc2c1 | inactive
Cc1cccc(NC(=O)CSc2nc(-c3ccco3)cc(C(F)(F)F)n2)c1C | inactive
COC(=O)c1[nH]c2ccccc2c1NC(=O)CN1CCCc2ccccc21 | inactive
O=C(CSc1n[nH]c(-c2ccccc2)n1)N1CCCCC1 | inactive
COc1ccc(CC(=O)Nc2ccc(C(=O)NC(C)(C)C)cc2)cc1 | inactive
Cn1c(=NC(=O)c2cnccn2)sc2ccccc21 | inactive
O=C1CCCN1CCCNc1ncnc2c1[nH]c1ccccc12 | 22.4 µM (active)
O=C(NCCCN1CCOCC1)c1cc(-c2ccccc2F)no1 | inactive
Cc1ccc(C(=O)/C=C/c2c(C)nn(-c3ccccc3)c2Cl)cc1 | 6.31 µM (active)
CCC(=O)Nc1cccc(-c2nc3cc(C)ccc3o2)c1 | inactive
COc1ccc(NC(=O)CCCOc2ccc(C(C)=O)cc2)cc1S(=O)(=O)N1CCCCC1 | inactive
O=C1NC[C@H](CCCCN2C[C@H](Cc3ccc(O)cc3)N(CC3CCCCC3)C(=O)C2=O)N(CCc2ccccc2)C1=O | inactive
Cc1cccc(C)c1NC(=O)C(c1cccc2ccccc12)n1c(=O)c(-c2ccco2)nc2ccccc21 (stereo not given) | inactive
Cc1ccc(NC(=O)CN(C)C(=O)COC(=O)c2nccnc2N)cc1 | inactive
O=C1C(Sc2cccc(F)c2)=C[C@@]2(O)CC[C@@H](O)[C@]1(Sc1cccc(F)c1)[C@H]2O | inactive
Cc1cc(C(=O)OCC(=O)N2C(C)CCCC2C)c2ccccc2n1 (stereo not given) | inactive
COc1ccc(-c2ccnc(SCC(=O)N3CCOCC3)n2)cc1 | 15.8 µM (active)
CC1(C(=O)NCc2ccc3c(c2)OCO3)CCN1C(=O)Cc1cccs1 (stereo not given) | inactive
SCc1nc2ccc(Cl)cc2[nH]1 | inactive
COc1cc(OC)c(/C=C/c2ccnc3ccccc23)c(OC)c1 | inactive
Nc1nnc(SCC(=O)Nc2ccc3nc(SCC(=O)Nc4ccccc4)sc3c2)s1 | inactive
